From PubChem BioAssay
UHRF1 binding = blocks human UHRF1 binding to methylated DNA; Q96T88; UHRF1 binding to methylated oligo, TR-FRET; inhibition, % at 4.4 µM; 370,000 tested, 0.75% active; AID 687016; in the data active = inhibition above about 21%;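 note: UHRF1 SRA domain binding a hemimethylated CpG hairpin DNA probe; 0% = median of test compound wells and 100% = reference inhibitor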
LEDGF integ inh = blocks HIV-1 LEDGF/p75-dependent DNA integration. TR-FRET IN-LEDGF/p75 DNA integration, Eu/Cy5. inhibition, % at 3.7 µM. 370,000 tested, 0.64% active. AID 743269;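 active = inhibition above the screen-wide mean plus 3 SD, cut at about 13% in these data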;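 note: signal is the Cy5 over europium emission ratio at 671 and 618 nm; 0% = plate median of compound wells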
Casp6 inh = inhibitors of human caspase-6; inhibition, % at 12.5 µM; AID 686996; 350,000 tested, 0.53% active; P55212; purified caspase-6, Z-VEID-R110 cleavage fluorescence;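 active = mean inhibition across replicates at least about 35%, with every replicate also reaching that limit, limit read from the data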;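 note: 0% = median of neutral control wells and 100% = no fluorescence left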
MBD2 DNA inh = MBD2-methylated oligo binding inhibition | TR-FRET, MBD2 binding to methylated oligonucleotide | inhibition, % at 4.4 µM | Q9UBB5 | AID 686964 | 370,000 tested, 0.31% active; in the data active = inhibition above about 13%
* hit, by the source's call; . = no result given; ! = not confirmed by another sample. This is a sample that favours compounds with a hit; in the whole collection about 1.4% have one here.

SMILES | UHRF1 binding | LEDGF integ inh | Casp6 inh | MBD2 DNA inh
O=C1[C@H]2[C@@H](c3ccccc3)N[C@]3(CCCN(Cc4ccc(F)cc4)C3=O)[C@H]2C(=O)N1Cc1ccccc1 | 23* | 0 | 11 | 10
O=C(O)c1sccc1Oc1ccc(NS(=O)(=O)c2cccc(F)c2)cc1 | 31* | -3 | . | 11
CC(=O)c1cccc(NC(=O)N2CCCC2C(=O)Nc2cccc(C)c2)c1 (configuration not stated) | 21* | 1 | . | 9
COC(CNC(=O)c1ccc2c3c(onc13)-c1ccccc1C2=O)OC | -1 | 2 | 50* | -7
COc1ccccc1C(=O)N1CCN(C(=O)[C@H]2O[C@@H](n3cnc4c(N)ncnc43)[C@H](O)[C@@H]2O)CC1 | 24* | 0 | 3 | 12
O=C1NC2=C(C(=O)CCC2)C(c2cccc([N+](=O)[O-])c2)N1 (configuration not stated) | 7 | -2 | 38* | 3
O=C1NN(c2ccc(Cl)cc2)C(=O)/C1=C\c1ccc(-c2cccc(C(=O)O)c2)o1 | 28* | 0 | 73* | 5
COCC(=O)N1C[C@@H](C)[C@@H](OC)CN(C)C(=O)c2cc(NS(C)(=O)=O)ccc2OC[C@H]1C | . | . | 2 | .
CC(C)=CCOc1ccc2c(C)c(CC(=O)N3C[C@H]4C[C@@H](C3)c3cccc(=O)n3C4)c(=O)oc2c1C | 35* | 3 | -1 | 0
Cc1ccc(NC(=O)COc2ccc3oc4c(c3c2)CCCC4)nc1 | 26* | 2 | . | 6
CCOc1ccccc1C(=O)N[C@H](C(=O)NNC(=O)c1cccs1)C(C)C | -2 | 1 | -1 | -2
CC(=O)Nc1ccc(NC(=O)C(C)OC(=O)CN(C)S(=O)(=O)c2ccc(Cl)cc2)cc1 (configuration not stated) | -1 | -1 | . | 4
C[C@@H]1CN([C@@H](C)CO)C(=O)Cc2cc(NC(=O)c3ccncc3)ccc2O[C@H]1CN(C)CC1CC1 | . | . | 1 | .
O=C(CCc1ccc(O)c(O)c1)N/N=C/c1cc2c(cc1[N+](=O)[O-])OCO2 | 28* | 53* | 21 | 5
Cc1cccc(N/C=C(\[N+](=O)[O-])S(=O)(=O)c2ccccc2)c1C | 50* | 0 | . | -3
CCC(=O)N(C)C[C@H]1Oc2cc(-c3cncnc3)ccc2S(=O)(=O)N([C@H](C)CO)C[C@@H]1C | . | . | -4 | .
COc1cccc(CN(C)C(=O)c2cccnc2SC)c1OC | 26* | -1 | -5 | 9
COc1cc(SC)ccc1C(=O)OC(C)C(=O)NC1CCCC1 (configuration not stated) | 5 | 0 | 38* | 2
O=C(NN1C(=O)CSC1=S)C(=O)NN1C(=O)CSC1=S | 19 | 29* | 51* | 4
CN1CC2([N+](=O)[O-])CC=C(OCCO)C([N+](=O)[O-])(C1)C2 (configuration not stated) | 3 | -6 | 39* | -2
Cc1occc1-c1nnc(SCC(=O)NCCc2ccccc2)n1Cc1ccccc1 | -4 | 2 | . | -5
CC(C)CCC(CCNCc1ccccn1)c1ccc(Cl)cc1 (configuration not stated) | 2 | 15* | 10 | 1
CCN(CC)c1ccc(NS(=O)(=O)c2ccc(-c3ccc(=O)[nH]n3)o2)c(C)c1 | -6 | 15* | 9 | -1
Cc1cccc(-n2c(C)nc3cc(C(=O)NCCN4CCOCC4)ccc32)c1 | 3 | 0 | 89* | 6
C[C@H](CO)N1C[C@H](C)[C@H](CN(C)Cc2ccc(-c3ccccc3)cc2)Oc2ccc(NC(=O)NC3CCCCC3)cc2CC1=O | . | . | -2 | .
SMILES | UHRF1 binding | LEDGF integ inh | Casp6 inh | MBD2 DNA inh
CO[C@H]1CN(C)C(=O)c2cc(NS(=O)(=O)c3ccccc3C)ccc2OC[C@H](C)NC[C@@H]1C | . | . | 0 | .
COc1cccc(NC(=O)N[C@H]2CC[C@@H](CC(=O)N3CCCCC3)O[C@@H]2CO)c1 | . | . | 1 | .
CN1CCN(C(=S)C(=O)Nc2ccccc2)CC1 | 22* | -1 | -1 | 5
Clc1ccc(N2CCN(Cc3c[nH]c4ncccc34)CC2)cc1 | 23* | -1 | 4 | -3
COc1ccc(-c2nc3c(C)cc(Br)cn3c2Cc2cccc(F)c2)cc1OC | 10 | -6 | 0 | 3
O=C(O)CSCCc1ccccn1 | 21* | 2 | . | 10
C[C@@H]1CN([C@H](C)CO)C(=O)c2cc(NS(=O)(=O)c3cn(C)cn3)ccc2O[C@@H](C)CCCCO[C@@H]1CN(C)C(=O)CCCN(C)C | . | . | 36* | .
Cc1ccc(F)cc1NC(=O)CN1C(=O)NC(C)(c2ccc3c(c2)OCCO3)C1=O (configuration not stated) | -1 | 5 | 1 | -1
COC(=O)c1ccc(-c2ccc(/C=N/NC(=O)Cc3nnc(N)s3)o2)cc1 | 32* | -5 | 1 | -1
Cc1ccc(S(=O)(=O)NC2CCCCC2)cc1C(=O)N1CCC(C(N)=O)CC1 | 67* | 1 | 3 | 0
CN1C(=O)c2cc(NC(=O)C3CCC3)ccc2OC[C@@H]2O[C@@H](CC(=O)NCCc3ccncc3)CC[C@@H]21 | . | . | -1 | .
COc1ccc(Cc2c(-c3ccc(F)cc3)nc3ccc(C)cn23)c(C)c1 | 21* | -2 | -7 | 4
COCC(=O)N1C[C@@H](C)[C@H](OC)CN(C)C(=O)c2ccc(NC(=O)c3ccc(-c4ccccc4)cc3)cc2OC[C@H]1C | . | . | 0 | .
O=C(CN1C(=O)S/C(=C/C=C/c2ccccc2)C1=O)Nc1ccc(C(=O)O)cc1 | -2 | 2 | 28 | -1
O=[N+]([O-])c1cc(F)c2cccnc2c1O | -8 | -4 | 92* | -12
C[C@H](CO)N1C[C@H](C)[C@@H](CN(C)Cc2ccccn2)Oc2ncc(C#CCN(C)C)cc2C1=O | . | . | 2 | .
Cc1noc(C)c1NC(=O)N(C)C[C@@H]1Oc2ccc(NC(=O)CCC(F)(F)F)cc2CC(=O)N([C@H](C)CO)C[C@H]1C | . | . | -1 | .
O=C(Nc1ccc(-c2ccccc2)cc1)[C@@H]1[C@@H](CO)[C@@H]2Cn3c(cccc3=O)[C@H]1N2Cc1cccnc1 | . | . | -2 | .
COc1ccccc1-c1ccc2n(c1=O)C[C@@H]1[C@@H](CO)[C@H](C(=O)N(C)C)N(CC3CCOCC3)[C@H]21 | . | . | -3 | .
O=C(NCc1ccc(F)cc1)c1noc2c1CCCC2 | . | . | 6 | .
O=[N+]([O-])c1cc(Cl)c2cccnc2c1O | -11 | -4 | . | -15
CC(=O)N1CCOc2ccc(S(=O)(=O)NCCc3ccc(S(N)(=O)=O)cc3)cc21 | -3 | 3 | -2 | -6
O=C(OCC(=O)N1N=C(c2ccc(Cl)cc2)CC1c1ccco1)c1ccco1 (configuration not stated) | 0 | -3 | 0 | 0
CC(C)(Oc1ccc(Cl)cc1)C(=O)Nc1ncccn1 | 22* | 3 | . | 13
O=C(CCc1ccccc1)N[C@@H]1c2ccccc2CC[C@H]1OCc1ccccc1 | 23* | 6 | 4 | 5
C[C@H](CO)N1C[C@H](C)[C@H](CN(C)Cc2ccc(C(=O)O)cc2)Oc2c(cccc2N(C)C)C1=O | . | . | 3 | .
COc1ccc(NC(=O)CN(C)C(=O)CSCC(=O)Nc2ccc(C)cc2)cc1 | 8 | -5 | -4 | 9
